Source: PubChem BioAssay (NCI)
About 83,000 compounds went through this panel and 20% of them were active in at least one assay; those are over-represented in the sample as a whole.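 Plates (96-well) were seeded with cells, treated with compound at one concentration, and incubated for 48 hours before percent growth was determined.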 Values without a mark were called inactive. Calls of active or inactive are those of the source. How the source made its calls: active means growth percent below 10; inactive means the rest.

Columns and labels:
Assay in all cases: NCI-60 one-dose screen, 48 h (100 = growth as untreated, 0 = no growth, -100 = all killed)
Conditions in all cases: 10 µM unless noted
SR leukemia = system: SR leukemia
RPMI-8226 leukemia = system: RPMI-8226 leukemia
OVCAR-8 ovarian = system: OVCAR-8 ovarian
OVCAR-5 ovarian = system: OVCAR-5 ovarian
OVCAR-4 ovarian = system: OVCAR-4 ovarian
SK-OV-3 ovarian = system: SK-OV-3 ovarian
IGROV1 ovarian = system: IGROV1 ovarian
OVCAR-3 ovarian = system: OVCAR-3 ovarian
HS 578T breast = system: HS 578T breast
NCI/ADR-RES ovarian = system: NCI/ADR-RES ovarian

| Structure (SMILES) | growth (SR leukemia) | growth (RPMI-8226 leukemia) | growth (OVCAR-8 ovarian) | growth (OVCAR-5 ovarian) | growth (OVCAR-4 ovarian) | growth (SK-OV-3 ovarian) | growth (IGROV1 ovarian) | growth (OVCAR-3 ovarian) | growth (HS 578T breast) | growth (NCI/ADR-RES ovarian) |
| --- | --- | --- | --- | --- | --- | --- | --- | --- | --- | --- |
| COc1ccc(/C(C)=N/NC(=O)CSc2nc3ccccc3c(=O)n2Cc2ccc(S(N)(=O)=O)cc2)c(OC)c1 | 95.6% | 116% | 100% | 99% | 101% | 114% | 104% | 111% | 102% | 100% |
| CCOC(=O)c1c(C)nc2c(c1N)C(=O)C(=O)N2Cc1ccc(C(F)(F)F)cc1 | 23.3% | 27.2% | 63.3% | 91.7% | 69.3% | 82.9% | 62.5% | 18% | 65.7% | 17.7% |
| CN1CCN(c2cnc(C(=O)Nc3cc(F)cc4cccnc34)cn2)CC1 | 24.5% | 49.2% | 63.8% | 62.7% | 8.94% (active) | 96.9% | 8.45% (active) | 9.25% (active) | 69.2% | 56.5% |
| COc1ccc(/C=N/C2=C(C#N)C(c3ccccc3[N+](=O)[O-])c3ccc4ccccc4c3O2)cc1 (stereo not given) | 89.4% | 90.3% | 95.1% | 105% | 91.5% | 101% | 54.6% | 77.4% | 95.3% | 95.8% |
| COc1ccc(C(O)c2cc3c(N)c(C(=O)Nc4ccc(Br)cc4)sc3nc2C)cc1 (stereo not given) | -8% (active) | -4.62% (active) | 30.6% | 59% | 42.9% | 27.7% | 43.6% | -34.9% (active) | 3.84% (active) | 18.5% |
| COc1cc2oc(-c3cccc(C(=O)Nc4ccc(Cl)cc4)c3)cc(=O)c2c(OC)c1OC | 8.67% (active) | -18.3% (active) | 23.5% | 57.5% | 60.5% | 33.6% | 25.5% | 43.1% | 33% | 26.2% |
| CC[C@H](C)[C@@H]1NC(=O)[C@H](Cc2ccc(O)cc2)N(C)C(=O)[C@H](Cc2ccccc2)NC(=O)CN(C)C(=O)[C@@H]2CCCN2C(=O)[C@@H](Cc2ccccc2)N(C)C(=O)[C@H](CC(C)C)NC1=O | 4.5% (active) | -33.3% (active) | 5.34% (active) | -7.89% (active) | -4.8% (active) | 4.76% (active) | -8.42% (active) | -10.7% (active) | -12% (active) | 70.7% |
| CC(C)(C#N)N1CCN(c2ccccc2Cl)CC1 | 101% | 105% | 93.9% | 97.2% | 119% | 103% | 106% | 101% | 96.4% | 98.8% |
| Cc1ccc(C2CC(c3cccc(Nc4ccncc4)c3)=NN2c2ccc(Cl)cc2)cc1 (stereo not given) | -12.4% (active) | -46% (active) | -35% (active) | -100% (active) | -83.2% (active) | -92.3% (active) | -92.7% (active) | -91.1% (active) | -55.9% (active) | -63% (active) |
| COc1cc2nc(-c3ccc(-c4nn[nH]n4)cc3)[nH]c(=O)c2cc1OC | 97.8% | 81.8% | 105% | 99.4% | 115% | 108% | 108% | 112% | 110% | 101% |
| CC1(C)CN(Cc2ccccc2)CCN1Cc1ccccc1 | 95.8% | 98% | 104% | 103% | 113% | 122% | 101% | 106% | 99.1% | 105% |
| C=C(C)[C@@H]1CC[C@]2(C(=O)N3CCN(C)CC3)CC[C@]3(C)[C@H](CC[C@@H]4[C@@]5(C)CCC(=O)C(C)(C)[C@@H]5CC[C@]43C)[C@@H]12 | -12.1% (active) | 78.1% | 87.1% | 92.5% | 83.5% | 104% | 89.2% | 74% | 95.3% | 74.6% |
| Cc1ccc(/C=C/C(=O)c2ccc(N)cc2)c(C)c1 | -45.1% (active) | 33% | 17.3% | 103% | 73% | 122% | 12% | 21.7% | 100% | 62.2% |
| COc1ccc(Nn2c(SCC(=O)Nc3nc(-c4ccc(Cl)cc4)cs3)nc(C)c2C)cc1 | 40.3% | 35.7% | 43.9% | 111% | 37% | 77.8% | 70.9% | 60.7% | 86.1% | 23.1% |
| COc1cc(COC(=O)CCCCC[P+](c2ccccc2)(c2ccccc2)c2ccccc2)c(OC)c2c1OCO2 | 0.217% (active) | -23.1% (active) | 64.4% | 76.9% | 41.2% | 76.6% | 28.6% | 48.7% | 70.8% | 104% |
| Cc1ccc(C2CC(c3cccc(Nc4ccncc4)c3)=NN2c2ccccc2)cc1 (stereo not given) | -13.3% (active) | -48.7% (active) | -50.7% (active) | -93.4% (active) | -86.5% (active) | -31.4% (active) | -92.7% (active) | -89.2% (active) | -57.5% (active) | -72.8% (active) |
| CC(C)Cc1ccc(C(C)C(=O)NCc2c[nH]c3ccc(Cl)cc23)cc1 (stereo not given) | 80.5% | 78.5% | 93.4% | 98.9% | 88% | 98.9% | 86.9% | 95.5% | 82.8% | 92.5% |
| CN(C)C(C(N)=O)c1ccc(Cl)cc1 (stereo not given) | 98.5% | 107% | 101% | 95.9% | 102% | 98.5% | 103% | 112% | 103% | 106% |
| O=C(CN1CCOCC1)Nc1ccc2ncnc(Nc3ccc(Oc4cccc(C(F)(F)F)c4)c(Cl)c3)c2c1 | 61.5% | 51.5% | 49.8% | 64.3% | 55% | 16% | 9.01% (active) | 33.8% | 70.8% | 42.3% |
| CC(=O)c1cc2c(N)c(C(=O)Nc3cncc4ccccc34)sc2nc1C | 77.5% | 94.9% | 104% | 104% | 113% | 93.6% | 104% | 110% | 95.3% | 104% |
| COc1cc(OC)c(/C=C/C(=O)c2ccc(Nc3ncnc4ccccc34)cc2)c(OC)c1 | 1.91% (active) | 12.2% | -44% (active) | 8.12% (active) | 6.46% (active) | -42.4% (active) | 19.3% | -67.8% (active) | -13.2% (active) | -17.2% (active) |
| C=C(C)[C@@H]1CC[C@]2(C=O)CC[C@]3(C)[C@H](CC[C@@H]4[C@@]5(C)CCCNC(C)(C)[C@@H]5CC[C@]43C)[C@@H]12 | -31.4% (active) | 12.3% | 90.9% | 93.3% | 82.3% | 106% | 50.8% | 77.5% | 89.1% | 85.3% |
| O=C1Nc2cc(-c3ccncc3)ccc2/C1=C/c1ccc[nH]1 | 15% | 81.8% | 101% | 76.9% | 37.3% | 93.3% | 80.8% | 85.2% | 107% | 94.6% |
| COc1cccc(C(Cc2ccccc2)Nc2ccccc2)c1OC (stereo not given) | 102% | 89.7% | 99% | 103% | 98.1% | 91.3% | 86.8% | 98.4% | 106% | 98.2% |
| COc1cc(-c2nc3sccn3c2-c2ccnc(NCCNS(=O)(=O)c3ccc(F)cc3)n2)ccc1F | 8.1% (active) | -39.4% (active) | -9.78% (active) | 56% | 10.8% | 22.9% | 3.95% (active) | 25.3% | 28.4% | 8.6% (active) |
| CC(C)(C)CC(C)(C)Nc1c(-c2ccc3c(c2)OCO3)nc2cnccn12 | 73.1% | 69.7% | 95.1% | 91.2% | 86.9% | 92% | 72.1% | 92.5% | 88.5% | 87.7% |
| COc1ccc(C(=O)c2cc(C)c(OC)c(C)c2)c(OC)c1O | 18.8% | 25.9% | 11.3% | 46.9% | 41.1% | -10.5% (active) | 25.9% | -15.8% (active) | 18.1% | 1.87% (active) |
